aSyn UTR act: Activators working through SNCA 5'UTR binding (MLPCN); alpha-synuclein 5'UTR reporter, activators screen; activity score, % (tested at 7.5 µM), hits read low; 300,000 compounds, 7.1% hits; AID 1814; in the data active = activity score below about -60%
Large screens that a line does not name were inactive. Only a sample is shown.

CC(=O)C1C(=O)c2c(cccc2[N+](=O)[O-])C1=Nc1ccccc1C (stereo not given)	aSyn UTR act -73.1
Cc1cc(C)c2cc(CN(CCO)C(=O)Nc3ccc(Cl)cc3)c(=O)[nH]c2c1	none
Cc1cc(NC(=O)c2nn(C)c(C)c2Br)no1	aSyn UTR act -87
C=CCNc1nc(-c2ccc(O)c(C(N)=O)c2)cs1	aSyn UTR act -78
Cc1ccc(C)c(S(=O)(=O)N2CCN(Cc3ccc(O)c4ncccc34)CC2)c1	none
Oc1ccc(N=Nc2ccc3ccccc3c2)cc1	aSyn UTR act -73.2
Cc1ccc2cc(CN(CCN(C)C)C(=O)Nc3ccc(Cl)cc3)c(=O)[nH]c2c1	aSyn UTR act -83
CNCc1cc(Cl)cc(OC)c1OC(C)C	aSyn UTR act -81
Cc1ccc(C(=O)Nc2ccc3cn[nH]c3c2)cc1S(=O)(=O)N1CCCCC1	aSyn UTR act -111.0
CCn1c(C)cc(/C=C2/SC(=S)NC2=O)c1C	aSyn UTR act -67.1
O=C(/C=C/N1CCOCC1)c1cc2ccccc2o1	aSyn UTR act -82.4
N#Cc1c(/N=C/c2cc(Br)cs2)sc2c1CCC2	aSyn UTR act -190
O=C(Nc1ccc2c(c1)CCC2)c1cccc(OC(F)F)c1	aSyn UTR act -126
O=C(NCCc1c[nH]c2ccccc12)C(=O)Nc1ccccc1	aSyn UTR act -65.3
O=C(c1ccco1)n1nc(-c2ccccc2)nc1SCc1ccccc1	aSyn UTR act -112.2
O=c1c2c3c(sc2nc2n1CCCCC2)CCCC3	aSyn UTR act -123.9
O=C(Nc1nnc(-c2ccccc2)s1)c1ccccc1F	aSyn UTR act -152
Cc1ccc(C)c(NC(=O)N2CCc3ccccc3C2)c1	aSyn UTR act -66.9
COCCn1ccc2c(OCC(=O)Nc3cc(OC)ccc3OC)cccc2c1=O	aSyn UTR act -61.6
Cc1ccc(-c2csc(-c3ccncc3)n2)cc1	aSyn UTR act -213
Cc1cc(C)nc(SCc2ccc(C(=O)N/N=C/c3cccc(O)c3O)cc2)n1	none
c1csc(-c2cnc3ccccc3n2)c1	aSyn UTR act -108.4
CN=C1S/C(=C\c2ccc(N3CCCC3)c(F)c2)C(=O)N1C	aSyn UTR act -139
COc1ccc(NC(=O)c2ccc3nc(C)sc3c2)cc1	aSyn UTR act -124
O=C(NCc1cccs1)c1ccc2c(c1)OCCO2	aSyn UTR act -70
COCCN=c1scc(-c2cccs2)n1/N=C(\C)c1ccco1	aSyn UTR act -153.0
COc1ccc(CN=C2NN=C(c3ccccc3)CS2)cc1	aSyn UTR act -114
c1ccc(-c2nc(-c3cccnc3)cs2)cc1	aSyn UTR act -109
Cc1csc(NC(=O)c2sc3nc(-c4cccs4)ccc3c2N)n1	aSyn UTR act -227.6
O=C(NC1=NCCS1)c1ccc(OCC2CCCO2)cc1 (stereo not given)	aSyn UTR act -77
O=C(NC(=S)Nc1cccc([N+](=O)[O-])c1)c1ccccc1	aSyn UTR act -170
Cc1ccc(-c2nnn(CCC(=O)NC(C)(C)C)n2)cc1	aSyn UTR act -80.2
CCCCNC(=O)Cn1nc([N+](=O)[O-])c([N+](=O)[O-])c1C	aSyn UTR act -138
Cc1cc(C)c(OCC(=O)Nc2cccc(O)c2)cc1C	aSyn UTR act -114
N/C(=N\OC(=O)c1cccc(Br)c1)c1ccccc1	aSyn UTR act -305.2
O=C(NCCCN1CCc2ccccc2C1)Nc1ccc(Cl)cc1	aSyn UTR act -110.2
c1ccc2nc3c(nc2c1)[nH]c1ccccc13	aSyn UTR act -171
CC#CCCCC(=O)Nc1ccccc1C(=O)O	aSyn UTR act -75
COc1cccc(C2c3c(oc4ccccc4c3=O)C(=O)N2Cc2ccco2)c1 (stereo not given)	aSyn UTR act -99
O=C(Nc1cccs1)Nc1ccc(Br)cc1F	aSyn UTR act -185
CC(=O)N/C(N)=N/c1nc2cc([N+](=O)[O-])ccc2o1	aSyn UTR act -97.5
COC(=O)CNc1c(-c2ccccn2)nc2ccc(Br)cn12	aSyn UTR act -83
COc1cc(/C=N/N2CCOCC2)ccc1OCc1ccc(Cl)cc1	aSyn UTR act -66.4
O=C(OCc1nc2ccccc2s1)C1CCN(C2=NS(=O)(=O)c3ccccc32)CC1	aSyn UTR act -97.6
COc1ccc(NC(=O)Nc2ccccc2F)cc1	aSyn UTR act -134.0
O=C(Nc1ccc2nc(-c3ccco3)c(-c3ccco3)nc2c1)NC1CC1	aSyn UTR act -65
CCOC(=O)c1ccc2c(c1)[nH]c(=S)n2CC	aSyn UTR act -64.2
CCC(=O)c1ccc(OCC(O)Cn2nnc3ccccc32)cc1 (stereo not given)	aSyn UTR act -74.4
COc1ccc(Nc2nc(-c3cccs3)cs2)cc1	aSyn UTR act -205
Cc1cccc(NC(=S)NNC(=O)c2csc3c2CCC(C)C3)c1 (stereo not given)	aSyn UTR act -77
COc1ccc(CCNC(=O)C2CC(c3ccccc3[N+](=O)[O-])=NO2)cc1 (stereo not given)	aSyn UTR act -95
Cc1ccc(-c2nnc(SCC(C)C)n2C)cc1	aSyn UTR act -146
CCCCCC(=O)Nc1ccc2oc(-c3cccnc3)nc2c1	aSyn UTR act -75
COc1ccc(C(=O)NC(=S)Nc2cc(C)ccn2)cc1[N+](=O)[O-]	aSyn UTR act -68
CC1CCN(c2ccc(NC(=S)NC(=O)c3ccco3)cc2)CC1	aSyn UTR act -132
Cc1ccc(C)c(Nc2c([N+](=O)[O-])cc(C(=O)N3CC(=O)Nc4ccccc43)cc2[N+](=O)[O-])c1	none
O=c1c2ccccc2nnn1CSc1ccc2c(c1)OCCO2	aSyn UTR act -145
Oc1cccc(/C=N/N=C/c2cccc(O)c2O)c1O	aSyn UTR act -70.4
CCC(=O)Nc1nnc(-c2cccs2)s1	aSyn UTR act -68
Cc1c(C(=O)Nc2cccc([N+](=O)[O-])c2)csc1-c1ccccc1	aSyn UTR act -130
COc1ccc(CCNC(=O)C2CC(c3ccc([N+](=O)[O-])cc3)=NO2)cc1 (stereo not given)	aSyn UTR act -69
COc1cc(/C=N/Nc2nncc3ccccc23)cc(OC)c1OC	aSyn UTR act -108
C=CCn1c(C)cc(C2=NNC(=NCc3ccccc3)SC2)c1C	aSyn UTR act -182
CCC(=O)Nc1cc(-c2cc3ccccc3oc2=O)ccc1OC	aSyn UTR act -98
O=[N+]([O-])c1ccc(-c2ncc(-c3ccc(Br)cc3)o2)cc1	aSyn UTR act -195
NS(=O)(=O)c1cc(C(=O)Nc2ccc3c(c2)CCC3)ccc1Cl	aSyn UTR act -153.3
CCCCCn1cnc2sc(-c3ccccc3)cc2c1=O	aSyn UTR act -298.6
CCOc1ccc(C(=O)O/N=C(\N)c2ccccn2)cc1OCC	aSyn UTR act -102.6
O=C(COc1ccc(Cl)cc1[N+](=O)[O-])NC1CCCCC1	aSyn UTR act -119
COC(=O)c1cc(C(=O)Nc2nc3ccccc3[nH]2)cc([N+](=O)[O-])c1	aSyn UTR act -162
Nc1cc(N)nc(SCC(=O)N2CCc3ccccc32)n1	aSyn UTR act -87
COc1ccc(/C=C/C(=O)c2cc(F)ccc2OC(=O)c2ccccc2)cc1OC	none
CCN1CCN(c2cc(C)c3cc(NC(=S)N4CCCCC4)ccc3n2)CC1	aSyn UTR act -85.3
CCn1ncc(Br)c1C(=O)Nc1cc(C)cc(C)c1	aSyn UTR act -70.9
O=C(N/N=C/c1ccc2c(c1)OCO2)C(=O)Nc1ccccc1	aSyn UTR act -84.5
Cc1ccc(/C=C/C(=O)Nc2cc(C)on2)cc1	aSyn UTR act -226.9
Cc1ccc2oc(-c3cccc(NC(=O)c4ccc(Br)o4)c3)nc2c1	aSyn UTR act -94
Cc1cccc(C(=O)NCC(=O)OCC(=O)c2cc(C)n(CC3CCCO3)c2C)c1 (stereo not given)	aSyn UTR act -101.8

Screening results from PubChem.
